Compound activity: PubChem BioAssay, several laboratories
PostGolgi ctrl: growth inhibition of yeast control strain, primary screen, counter-screen for post-Golgi transport modulator project; inhibition, % at 10 µM; efflux-deficient yeast background strain, growth absorbance A615, 16 h; 98,000 compounds, 5% hits
PostGolgi yeast: phenotypic screen on post-Golgi transport, primary screen. AID 739, 2007. 98,000 compounds, 0.9% hits. inhibition, % at 10 µM. post-Golgi transport phenotypic cell assay;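 further: yeast cells grown in 1536-well plates; yeast grown about 18 h at 30C before absorbance read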
MT1-MMP txn act: MT1-MMP promoter reporter activation – cell-based, luciferase luminescence, primary screen; HT1080 MT1-MMP promoter luciferase reporter, overnight; hits give high values; activation factor at 10 µM; 86,000 compounds, 0.16% hits; AID 750, 2007;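 active means activation factor of at least 2 for MT1-MMP transcription at 10 µM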
Measles CPE: compounds protecting cells from measles virus cytopathic effect, primary screen, measles RdRp inhibitor project, single point, MLSMR library, absorbance; Measles virus-infected cells, CPE protection; protection (pct of control), % at 4 µM; 140,000 compounds, 1.5% hits; AID 841, 2007; in the data active means protection mostly above about 24%, no sharp cut-off; inactive means mostly below about 26%
* hit, by the source's call. Hits are enriched below; roughly 5.3% of the tested compounds scored in any of these assays. Unless noted, no stated cut-off is given here; in the data, active means inhibition above about 30%; inactive means the rest.

What do the screens show for `Cc1cccc(-c2noc(CCC(=O)NCc3ccco3)n2)c1`?
PostGolgi ctrl: -6; PostGolgi yeast: -2; MT1-MMP txn act: 1.2; Measles CPE: 12

What do the screens show for `O=C(C#Cc1ccccc1)c1cccc([N+](=O)[O-])c1`?
PostGolgi ctrl: 48*; PostGolgi yeast: 3; MT1-MMP txn act: 1; Measles CPE: 6

How did CCOc1cc(C(c2c(C)[nH][nH]c2=O)c2c(C)[nH][nH]c2=O)ccc1OC(=O)c1cccc([N+](=O)[O-])c1 do in these assays?
PostGolgi ctrl: 2; PostGolgi yeast: 1; MT1-MMP txn act: 1; Measles CPE: 37*

How did Cc1cc(NC(=O)CSc2cc(Cl)ccc2Cl)n(-c2ccccc2)n1 do in these assays?
Measles CPE: 6

What do the screens show for `O=C1CC(c2cc([N+](=O)[O-])ccc2Cl)c2c(ccc3ccccc23)N1` (centres undefined)?
Measles CPE: 2

What do the screens show for `CCOC(=O)CSc1n[nH]c(NC(=O)c2ccc(F)cc2)n1`?
PostGolgi ctrl: 11; PostGolgi yeast: 4; Measles CPE: 11

How did O=S(=O)(NC1CC1)c1ccc(S(=O)(=O)N2CCc3ccccc32)cc1 do in these assays?
PostGolgi ctrl: 8; PostGolgi yeast: -7; MT1-MMP txn act: 0.9; Measles CPE: 44*

Results for COc1cccc(-c2csc(N3CCN(C(=S)Nc4cccc(Cl)c4)CC3)n2)c1 ?
PostGolgi ctrl: 2; PostGolgi yeast: -6; Measles CPE: 12

Results for O=[N+]([O-])c1ccc(-c2nc3ccc([N+](=O)[O-])cc3[nH]2)cc1 ?
PostGolgi ctrl: 18; PostGolgi yeast: -2; Measles CPE: 8

Results for COc1cc(C(=O)NCC(=O)OCC(=O)c2ccc[nH]2)cc(OC)c1OC ?
PostGolgi ctrl: 3; PostGolgi yeast: 1; MT1-MMP txn act: 1.1; Measles CPE: 17

Results for CCOC(=O)c1c(C)oc2c1c1c(c3ccccc32)OCN(Cc2cccnc2)C1 ?
PostGolgi ctrl: 35*; PostGolgi yeast: 9; MT1-MMP txn act: 1.9; Measles CPE: 23

What do the screens show for `COc1cc(NC(=O)Cc2ccccc2)ccc1NC(=O)c1ccco1`?
PostGolgi ctrl: 3; PostGolgi yeast: -13; MT1-MMP txn act: 1.1; Measles CPE: 64*

Results for Cn1c2c(c(=O)c3ccccc31)CCC(C)(C)O2 ?
Measles CPE: 12

Results for CC(C)(C)N=C1SCC(C)(/C=N/O)S1 (centres undefined) ?
PostGolgi ctrl: 1; PostGolgi yeast: -2; MT1-MMP txn act: 1; Measles CPE: 55*

What do the screens show for `CN1CC(c2ccccc2Cl)C2(COc3ccccc3C2=O)C12C(=O)Nc1ccccc12` (centres undefined)?
PostGolgi ctrl: 46*; PostGolgi yeast: 2; Measles CPE: 10

How did CCc1ccc2oc(-c3cc(N)ccc3O)nc2c1 do in these assays?
PostGolgi ctrl: 53*; PostGolgi yeast: 22; MT1-MMP txn act: 0.5; Measles CPE: 21

What do the screens show for `N#C/C(C(=O)Oc1ccccc1)=C1/Nc2ccccc2-c2ccccc21`?
PostGolgi ctrl: 5; PostGolgi yeast: 10; MT1-MMP txn act: 1.1; Measles CPE: 4

Results for CCOC(=O)c1c(NC(=O)CSC(=S)N2CCOCC2)sc(C)c1C ?
Measles CPE: 34

What do the screens show for `O=c1c2ccccc2nc(SCc2cc(F)ccc2F)n1C1CCCC1`?
PostGolgi ctrl: -1; PostGolgi yeast: -10; Measles CPE: 31*

What do the screens show for `CC(=O)NCCc1ccc(S(=O)(=O)N2CCCC2)cc1`?
PostGolgi ctrl: -7; PostGolgi yeast: -4; MT1-MMP txn act: 1.1; Measles CPE: 18

Results for CC(C)(C)CC(=O)Nc1nn[nH]n1 ?
Measles CPE: 9

What do the screens show for `CCCn1c(SCC(=O)Nc2nccs2)nnc1-c1cccnc1`?
PostGolgi ctrl: 3; PostGolgi yeast: 8; MT1-MMP txn act: 1.2; Measles CPE: 11

Results for O=C(O)CC1Sc2ccccc2NC1=O (centres undefined) ?
PostGolgi ctrl: -6; PostGolgi yeast: 27; MT1-MMP txn act: 1.3; Measles CPE: 3

What do the screens show for `O=C(CN(CCc1ccccc1)C(=O)CNS(=O)(=O)c1ccc(F)cc1)NCC1CCCO1` (centres undefined)?
PostGolgi ctrl: 6; PostGolgi yeast: -1; MT1-MMP txn act: 1.1; Measles CPE: 33*

Results for Cn1c(-c2ccc3c(c2)OCO3)cnc1NC(=O)CCC(=O)NCCc1ccccc1 ?
PostGolgi ctrl: 34*; PostGolgi yeast: -4; MT1-MMP txn act: 1.2; Measles CPE: 17

Results for COc1cc(-c2nnc(-c3ccco3)o2)ccc1OCc1ccccc1 ?
PostGolgi ctrl: 25; PostGolgi yeast: 5; MT1-MMP txn act: 1.3; Measles CPE: 52

Results for Cc1ccc(NC(=O)CCC(=O)OCC(F)(F)C(F)F)cc1 ?
PostGolgi ctrl: -2; PostGolgi yeast: 26; MT1-MMP txn act: 1.1; Measles CPE: 3

Results for COc1ccc(Cl)cc1C(=O)NC(=S)Nc1cc(-c2nc3ccccc3[nH]2)ccc1C ?
PostGolgi ctrl: 35*; PostGolgi yeast: -3; Measles CPE: 4
